# Laboratory results reported in the supplement of paper PMC11732987, “Enantioselective OTUD7B fragment discovery through chemoproteomics screening and high-throughput optimisation” (Communications Chemistry, 2025).
# Values without a mark were called inactive.
# Legend:
# Experiment in all cases: log2 ratio of Biotin-Ahx-Ub-VS probe labelling (fragment/DMSO); higher = less target engagement (more negative = stronger competition), active = hit call of the paper (q ≤ 0.05, log2 ratio ≤ -1)
# Details in all cases: compound concentration: 200 uM; treatment time: 3 h
# OTUD6B = target: T1, OTUD6B (UniProt Q8N6M0)
# T1 sequence (whole entry): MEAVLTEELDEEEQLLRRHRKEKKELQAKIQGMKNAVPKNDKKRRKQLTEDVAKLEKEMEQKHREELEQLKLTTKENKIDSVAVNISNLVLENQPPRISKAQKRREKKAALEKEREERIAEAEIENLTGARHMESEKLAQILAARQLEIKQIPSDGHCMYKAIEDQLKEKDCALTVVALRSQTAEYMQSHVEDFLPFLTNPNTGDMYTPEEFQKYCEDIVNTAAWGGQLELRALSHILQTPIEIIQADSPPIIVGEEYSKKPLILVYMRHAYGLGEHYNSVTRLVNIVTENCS
# Summary of the method: (§1)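 HEK293T lysate (495 µg per sample, in Tris/CHAPS/IGEPAL buffer with protease inhibitors) was exposed in triplicate for 3 h to fragment at 200 µM or to vehicle, then to Biotin-Ahx-Ub-VS at 0.5 µM final for 1 h. Labelled DUBs were enriched on NeutrAvidin, digested with LysC and trypsin, and analysed by diaPASEF LC-MS/MS. Spectronaut label-free quantities were normalised to the global median, and values are average log2 ratios of fragment over vehicle from an unpaired t-test. Only proteins with ≥2 unique peptides were used.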
# OTUD7B = target: T2, OTUD7B (UniProt Q6GQQ9)
# T2 sequence (whole entry): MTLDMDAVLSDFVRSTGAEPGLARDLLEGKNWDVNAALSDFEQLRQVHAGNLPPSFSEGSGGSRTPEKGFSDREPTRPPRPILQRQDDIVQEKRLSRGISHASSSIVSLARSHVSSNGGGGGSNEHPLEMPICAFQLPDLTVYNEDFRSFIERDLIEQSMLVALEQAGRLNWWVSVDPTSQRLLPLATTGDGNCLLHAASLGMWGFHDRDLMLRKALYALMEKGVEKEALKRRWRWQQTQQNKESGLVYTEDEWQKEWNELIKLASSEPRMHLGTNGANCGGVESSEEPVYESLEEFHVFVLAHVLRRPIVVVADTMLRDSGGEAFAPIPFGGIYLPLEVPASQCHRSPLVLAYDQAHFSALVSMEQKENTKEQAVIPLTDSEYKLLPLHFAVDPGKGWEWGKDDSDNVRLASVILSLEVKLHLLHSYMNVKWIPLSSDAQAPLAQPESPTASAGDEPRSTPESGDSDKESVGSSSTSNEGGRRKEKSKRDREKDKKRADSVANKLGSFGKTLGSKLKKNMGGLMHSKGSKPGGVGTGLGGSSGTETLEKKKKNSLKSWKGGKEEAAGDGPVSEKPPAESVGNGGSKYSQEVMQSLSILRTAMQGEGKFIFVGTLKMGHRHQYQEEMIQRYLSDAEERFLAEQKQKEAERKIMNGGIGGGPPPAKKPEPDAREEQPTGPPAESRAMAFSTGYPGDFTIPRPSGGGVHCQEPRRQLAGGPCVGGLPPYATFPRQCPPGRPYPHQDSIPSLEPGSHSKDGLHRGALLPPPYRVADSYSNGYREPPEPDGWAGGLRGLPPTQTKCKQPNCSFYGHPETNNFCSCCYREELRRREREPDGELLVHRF
# Summary of the method: as §1
# PRPF8 = PRPF8 (UniProt Q6P2Q9)
# Summary of the method: as §1
# PSMD7 = target: T3, PSMD7 (UniProt P51665)
# T3 sequence (whole entry): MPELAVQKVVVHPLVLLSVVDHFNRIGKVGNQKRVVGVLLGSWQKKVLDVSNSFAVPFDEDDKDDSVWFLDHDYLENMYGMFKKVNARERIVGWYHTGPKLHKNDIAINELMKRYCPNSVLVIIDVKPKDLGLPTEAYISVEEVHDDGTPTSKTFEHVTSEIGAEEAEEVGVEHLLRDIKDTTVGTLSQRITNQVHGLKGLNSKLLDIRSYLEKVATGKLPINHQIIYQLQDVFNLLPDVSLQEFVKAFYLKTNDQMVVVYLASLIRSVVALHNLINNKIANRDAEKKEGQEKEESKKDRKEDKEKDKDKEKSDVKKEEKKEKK
# Summary of the method: as §1
# UCHL1 = UCHL1 (UniProt P09936)
# Chain of UCHL1 (P09936 whole entry, looked up): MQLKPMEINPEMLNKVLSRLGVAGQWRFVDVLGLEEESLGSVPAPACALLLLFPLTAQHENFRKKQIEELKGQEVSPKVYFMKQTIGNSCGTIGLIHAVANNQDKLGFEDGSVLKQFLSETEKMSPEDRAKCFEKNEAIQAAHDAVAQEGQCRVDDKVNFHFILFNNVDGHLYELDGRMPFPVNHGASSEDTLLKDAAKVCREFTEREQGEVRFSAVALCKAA
# Summary of the method: as §1
# UCHL3 = target: T4, UCHL3 (UniProt P15374)
# T4 sequence (whole entry): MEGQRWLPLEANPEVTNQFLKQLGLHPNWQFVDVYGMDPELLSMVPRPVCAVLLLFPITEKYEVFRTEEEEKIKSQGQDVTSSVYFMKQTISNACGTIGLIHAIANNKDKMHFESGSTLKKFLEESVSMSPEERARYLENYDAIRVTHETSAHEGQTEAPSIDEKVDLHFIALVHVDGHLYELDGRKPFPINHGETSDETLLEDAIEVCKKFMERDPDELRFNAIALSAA
# Summary of the method: as §1
# UCHL5 = target: T5, UCHL5 (UniProt Q9Y5K5)
# T5 sequence (whole entry): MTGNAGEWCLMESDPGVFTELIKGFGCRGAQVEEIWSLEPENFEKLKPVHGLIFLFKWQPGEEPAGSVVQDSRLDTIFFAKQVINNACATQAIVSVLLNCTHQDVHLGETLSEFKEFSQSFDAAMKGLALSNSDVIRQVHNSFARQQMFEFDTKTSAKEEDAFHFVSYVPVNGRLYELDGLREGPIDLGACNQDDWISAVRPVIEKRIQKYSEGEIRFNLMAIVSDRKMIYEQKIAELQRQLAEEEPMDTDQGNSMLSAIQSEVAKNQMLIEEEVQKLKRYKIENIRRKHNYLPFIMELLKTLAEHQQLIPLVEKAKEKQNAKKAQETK
# Summary of the method: as §1
# USP10 = USP10 (UniProt Q14694)
# Chain of USP10 (Q14694 whole entry): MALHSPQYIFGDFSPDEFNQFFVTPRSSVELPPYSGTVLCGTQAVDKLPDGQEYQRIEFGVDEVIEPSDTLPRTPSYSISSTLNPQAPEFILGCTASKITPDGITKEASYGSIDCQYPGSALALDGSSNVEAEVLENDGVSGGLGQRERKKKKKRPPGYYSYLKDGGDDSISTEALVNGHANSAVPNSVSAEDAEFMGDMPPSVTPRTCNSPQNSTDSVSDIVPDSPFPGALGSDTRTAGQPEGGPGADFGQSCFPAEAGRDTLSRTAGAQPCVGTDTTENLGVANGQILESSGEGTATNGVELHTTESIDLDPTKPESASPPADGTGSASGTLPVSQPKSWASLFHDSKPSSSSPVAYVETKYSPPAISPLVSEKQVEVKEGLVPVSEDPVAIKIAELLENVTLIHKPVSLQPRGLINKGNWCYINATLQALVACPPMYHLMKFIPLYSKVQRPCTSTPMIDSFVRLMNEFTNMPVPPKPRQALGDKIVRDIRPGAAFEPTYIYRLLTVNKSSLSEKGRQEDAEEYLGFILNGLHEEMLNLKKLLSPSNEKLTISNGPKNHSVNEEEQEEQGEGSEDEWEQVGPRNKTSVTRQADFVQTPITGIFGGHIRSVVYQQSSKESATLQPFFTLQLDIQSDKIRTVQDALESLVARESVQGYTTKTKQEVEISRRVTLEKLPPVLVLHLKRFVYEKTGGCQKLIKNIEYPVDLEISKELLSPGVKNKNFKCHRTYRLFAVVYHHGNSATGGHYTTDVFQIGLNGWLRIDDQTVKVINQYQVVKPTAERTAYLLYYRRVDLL
# Summary of the method: as §1
# USP15 = target: T6, USP15 (UniProt Q9Y4E8)
# T6 sequence (whole entry): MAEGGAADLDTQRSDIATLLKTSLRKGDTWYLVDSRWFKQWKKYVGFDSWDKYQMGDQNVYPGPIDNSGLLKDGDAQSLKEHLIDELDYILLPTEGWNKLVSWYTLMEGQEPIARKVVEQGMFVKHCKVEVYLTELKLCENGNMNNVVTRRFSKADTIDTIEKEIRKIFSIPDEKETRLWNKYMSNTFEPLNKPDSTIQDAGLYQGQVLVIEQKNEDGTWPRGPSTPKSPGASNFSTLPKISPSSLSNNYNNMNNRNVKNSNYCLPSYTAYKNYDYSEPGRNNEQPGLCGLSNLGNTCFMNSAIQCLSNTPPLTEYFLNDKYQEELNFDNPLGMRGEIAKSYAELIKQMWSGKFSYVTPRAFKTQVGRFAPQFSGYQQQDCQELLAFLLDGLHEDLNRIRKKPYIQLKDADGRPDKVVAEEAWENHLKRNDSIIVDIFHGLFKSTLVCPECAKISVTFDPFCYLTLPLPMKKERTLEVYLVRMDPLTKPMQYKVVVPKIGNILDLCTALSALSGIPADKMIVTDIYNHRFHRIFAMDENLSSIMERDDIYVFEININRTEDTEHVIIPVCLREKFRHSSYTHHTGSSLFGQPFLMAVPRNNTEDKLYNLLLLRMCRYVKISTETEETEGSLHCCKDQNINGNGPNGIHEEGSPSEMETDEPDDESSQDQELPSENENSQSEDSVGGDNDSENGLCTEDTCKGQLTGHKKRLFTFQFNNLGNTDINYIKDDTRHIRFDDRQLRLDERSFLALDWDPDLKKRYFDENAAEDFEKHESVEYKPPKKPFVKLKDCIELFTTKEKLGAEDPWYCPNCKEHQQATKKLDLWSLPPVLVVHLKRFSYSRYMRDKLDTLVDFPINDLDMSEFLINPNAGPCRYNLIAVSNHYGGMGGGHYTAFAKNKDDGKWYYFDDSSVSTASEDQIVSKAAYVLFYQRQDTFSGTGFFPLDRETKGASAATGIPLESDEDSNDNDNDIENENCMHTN
# Summary of the method: as §1
# USP16 = USP16 (UniProt Q9Y5T5)
# Chain of USP16 (Q9Y5T5 whole entry, looked up): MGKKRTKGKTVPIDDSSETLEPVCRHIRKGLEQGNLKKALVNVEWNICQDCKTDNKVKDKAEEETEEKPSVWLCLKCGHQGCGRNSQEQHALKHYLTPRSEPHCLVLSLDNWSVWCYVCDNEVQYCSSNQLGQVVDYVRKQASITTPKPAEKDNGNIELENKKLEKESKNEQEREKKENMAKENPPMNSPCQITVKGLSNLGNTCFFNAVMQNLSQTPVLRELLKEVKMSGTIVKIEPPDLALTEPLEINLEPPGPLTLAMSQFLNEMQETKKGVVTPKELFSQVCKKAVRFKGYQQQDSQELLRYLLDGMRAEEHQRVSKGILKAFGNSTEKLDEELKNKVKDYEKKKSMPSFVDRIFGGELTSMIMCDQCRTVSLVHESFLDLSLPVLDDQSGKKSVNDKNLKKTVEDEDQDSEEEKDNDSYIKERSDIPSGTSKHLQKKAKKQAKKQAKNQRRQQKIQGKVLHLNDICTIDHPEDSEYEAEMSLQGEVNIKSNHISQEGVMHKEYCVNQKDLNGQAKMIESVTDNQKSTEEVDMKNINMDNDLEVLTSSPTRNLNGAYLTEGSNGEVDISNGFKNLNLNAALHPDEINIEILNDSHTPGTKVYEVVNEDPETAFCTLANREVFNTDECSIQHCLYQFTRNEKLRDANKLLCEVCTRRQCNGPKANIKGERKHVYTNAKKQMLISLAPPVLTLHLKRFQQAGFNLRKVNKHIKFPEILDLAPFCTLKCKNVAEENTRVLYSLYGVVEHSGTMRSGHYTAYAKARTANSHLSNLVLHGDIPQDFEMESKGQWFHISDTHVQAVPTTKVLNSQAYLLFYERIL
# Summary of the method: as §1
compound,measurement,setting,value
Cc1cccn2cc(CCNC(=O)CCl)nc12.Cl,log2 ratio of Biotin-Ahx-Ub-VS probe labelling,OTUD6B,-0.414
same,log2 ratio of Biotin-Ahx-Ub-VS probe labelling,OTUD7B,-0.338
same,log2 ratio of Biotin-Ahx-Ub-VS probe labelling,PRPF8,0.19
same,log2 ratio of Biotin-Ahx-Ub-VS probe labelling,PSMD7,-0.207
same,log2 ratio of Biotin-Ahx-Ub-VS probe labelling,UCHL1,-1.98 (active)
same,log2 ratio of Biotin-Ahx-Ub-VS probe labelling,UCHL3,0.136
same,log2 ratio of Biotin-Ahx-Ub-VS probe labelling,UCHL5,-0.00232
same,log2 ratio of Biotin-Ahx-Ub-VS probe labelling,USP10,-0.0824
same,log2 ratio of Biotin-Ahx-Ub-VS probe labelling,USP15,-0.191
same,log2 ratio of Biotin-Ahx-Ub-VS probe labelling,USP16,-0.607
